Measured values published in the supplement of paper PMC7380943.

Columns and labels:
[1] = system: CLZ3 (HCA2 human fibroblast dual HR-NHEJ reporter); assay: NHEJ repair efficiency (GFP+ cells) relative to control (log10 fold); higher = more non-homologous end joining; conditions: 5 µM; doxycycline 0.5 ug/mL
[2] = system: CLZ3 (HCA2 human fibroblast dual HR-NHEJ reporter); assay: HR repair efficiency (tdTomato+ cells) relative to control (log10 fold); higher = more homologous recombination; conditions: 5 µM; doxycycline 0.5 ug/mL
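Throughout, for HR repair efficiency (tdTomato+ cells) relative to control: compound given one day before doxycycline, which switches on I-SceI endonuclease expression to create double-strand breaks within the integrated reporter.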
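Throughout, for NHEJ repair efficiency (GFP+ cells) relative to control: compound given one day ahead of doxycycline, which switches on I-SceI endonuclease to cut the chromosomally integrated reporter and create DSBs.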

Row | Compound | NHEJ repair efficiency (log10) [1] | HR repair efficiency (log10) [2]
1 | O=c1c(O[C@@H]2O[C@H](CO)[C@@H](O)[C@H](O)[C@H]2O[C@@H]2O[C@H](CO)[C@@H](O)[C@H](O)[C@H]2O)c(-c2ccc(O)c(O)c2)oc2cc(O)cc(O)c12 [Baimaside] | 0.0574 | 0.114
2 | C=C(C)[C@@H]1CC[C@]2(C)CC[C@]3(C)[C@H](CC[C@@H]4[C@@]5(C)CC[C@H](O)C(C)(C)[C@@H]5CC[C@]43C)[C@@H]12 [Lupeol] | 0.0011 | 0.06
3 | COc1ccc(C=O)c(O)c1 [4-Methoxysalicylaldehyde] | 0.00827 | -0.0885
4 | O=C1C[C@@H](c2ccc(O)cc2)Oc2cc(O)cc(O)c21 [Naringenin] | -0.176 | -0.025
5 | O=C(C=Cc1ccc(O)c(O)c1)O[C@H]1[C@H](O)C[C@](O)(C(=O)O)C[C@H]1OC(=O)C=Cc1ccc(O)c(O)c1 [Isochlorogenic Acid C (4,5-Di-O-Caffeoylquinic Acid)] | 0.021 | -0.0644
6 | O=c1ccc2ccc(O)c(O)c2o1 [Daphnetin] | 0.0636 | 0.146
7 | CC(C)=CCc1cc2c(cc1O)oc(=O)c1c3ccc(O)cc3oc21 [Psoralidin] | 0.31 | -0.0999
8 | CC(/C=C/C=C(\C)C(=O)O[C@@H]1O[C@H](CO[C@@H]2O[C@H](CO)[C@@H](O)[C@H](O)[C@H]2O)[C@@H](O)[C@H](O)[C@H]1O)=C\C=C\C=C(C)\C=C\C=C(/C)C(=O)O[C@@H]1O[C@H](CO[C@@H]2O[C@H](CO)[C@@H](O)[C@H](O)[C@H]2O)[C@@H](O)[C@H](O)[C@H]1O [Crocin I] | 0.0171 | 0.076
9 | CC(C)=CCc1cc2c(cc1O)O[C@H](c1ccc(O)cc1)CC2=O [Bavachin] | 0.0703 | 0.0642
10 | C[N+](C)(C)C[C@H](O)CC(=O)[O-] [L-Carnitine] | -0.0644 | 0.0663
11 | COC(=O)[C@H](c1ccccc1Cl)N1CCc2sccc2C1 [Clopidogrel bisulfate] | 0.138 | 0.138
12 | CCCCCCC[C@H](O)CC(=O)CCc1ccc(O)c(OC)c1 [8-Gingerol] | 0.00172 | 0.0341
13 | CC(CCC(OC1OC(COC2OC(CO)C(O)C(O)C2O)C(O)C(O)C1OC1OC(CO)C(O)C(O)C1O)C(C)(C)O)C1CCC2(C)C3CC=C4C(CCC(OC5OC(COC6OC(CO)C(O)C(O)C6O)C(O)C(O)C5O)C4(C)C)C3(C)C(O)CC12C (stereo unspecified) [Mogroside Ⅴ] | -0.025 | 0.0038
14 | NC(=O)NC1NC(=O)NC1=O (stereo unspecified) [Allantoin] | 0.029 | 0.00746
15 | C[C@H](CCC(=O)O)[C@H]1CC[C@H]2[C@@H]3[C@H](O)C[C@@H]4C[C@H](O)CC[C@]4(C)[C@H]3CC[C@]12C [Chenodeoxycholic Acid] | -0.124 | 0.00712
16 | CC1(C)CC[C@]2(C(=O)O)[C@H](O)C[C@]3(C)C(=CC[C@@H]4[C@@]5(C)CC[C@H](O)C(C)(C)[C@@H]5CC[C@]43C)[C@H]2C1 [Echinocystic acid] | -0.117 | 0.0642
17 | CC(=O)O[C@H]1[C@H](OCCc2ccc(O)c(O)c2)O[C@H](CO)[C@@H](OC(=O)/C=C/c2ccc(O)c(O)c2)[C@@H]1O[C@@H]1O[C@@H](C)[C@H](O)[C@@H](O)[C@H]1O [2-Acetylacteoside] | -0.00932 | -0.164
18 | COc1c(O)cc2c(c1O)C(=O)c1c(cc(C)c(O)c1OC)C2=O [Aurantio-obtusin] | 0.137 | 0.0361
